# Screens (PubChem BioAssay)
# CHOP inhibitor: blocks CHOP induction under ER stress | inhibition, % at 10 µM | CHO-K1 CHOP-promoter luciferase, tunicamycin-induced, 15-18 h | 220,000 compounds, 3.8% hits;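 active = compounds that reduced the stress-induced luciferase reporter signal by more than about 70% of percent inhibition, limit read from the data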;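 also: 0% = tunicamycin plus vehicle and 100% = wells without tunicamycin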
# S1P4 antag: human S1P4 receptor antagonism; O95977; S1P4-expressing cells, antagonist mode, reporter read-out; inhibition, % at 4.98 µM; 220,000 compounds, 0.26% hits; AID 1510; in the data active = inhibition above about 29%;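 also: 0% = wells stimulated with agonist and 100% = vehicle wells without agonist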
# Target sequence (O95977 whole entry, looked up): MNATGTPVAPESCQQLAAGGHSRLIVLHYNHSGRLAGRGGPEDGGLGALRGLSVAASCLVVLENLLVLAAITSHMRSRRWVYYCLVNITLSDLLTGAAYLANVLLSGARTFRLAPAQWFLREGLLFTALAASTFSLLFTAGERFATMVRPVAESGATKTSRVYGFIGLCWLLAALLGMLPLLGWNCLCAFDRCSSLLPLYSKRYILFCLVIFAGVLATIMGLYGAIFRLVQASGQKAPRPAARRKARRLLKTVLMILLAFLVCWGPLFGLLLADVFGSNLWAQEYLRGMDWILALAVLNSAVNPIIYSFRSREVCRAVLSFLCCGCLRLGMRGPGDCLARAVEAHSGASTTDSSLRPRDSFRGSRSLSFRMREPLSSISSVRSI
# S1P4 ag: agonists of human S1P4 receptor; 220,000 compounds, 0.35% hits; activation, % at 4.98 µM; S1P4-expressing cell line, agonist reporter assay; AID 1509; in the data active = activation above about 11%;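 also: 0% = DMSO vehicle and 100% = reference agonist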
# Hsp70 act: Hsp70 transcriptional activation, primary screen; HeLa Hsp70 promoter luciferase reporter, luminescence; scaled: vehicle 0, proteasome-inhibitor control 100%; activation, % at 10 µM; 200,000 compounds, 0.04% hits; AID 1203;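 active = activation above the mean across all tested compounds plus 3 SD, cutoff set per campaign, cut at about 5.5% in these data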;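 also: 100% = MG132 at 30 µM as the positive control and 0% = DMSO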
# * = called active by the depositor; / = no result shown. Shown are actives, neighbours in structure and some others; about 4.2% of the full set was active somewhere.
SMILES,CHOP inhibitor,S1P4 antag,S1P4 ag,Hsp70 act
COC(=O)NCC(c1ccco1)N1CCN(c2ccc(OC)cc2)CC1 (stereo unspecified),-1,2,0,0
Oc1cccc(Nc2nc(O)c(/C=C3\C=Nc4ccccc43)s2)c1,42,12,1,/
Cc1ccccc1OCc1nc2ccccc2c(=O)n1/N=C/c1cn[nH]c1-c1ccc(Br)cc1,21,-17,1,0
CCCCCCCCNC(=O)CCNC(=O)c1ccc(C(C)(C)C)cc1,93*,-8,0,0
CCOc1ccc(CCNC(=O)COC(=O)c2ccc(OC)c(OC)c2OC)cc1OCC,-2,-11,1,0
COc1cccc2sc(N3CCN(c4nc5ccccc5s4)CC3)nc12,80*,-20,3,0
O=C(NNC(=O)c1cccc2ccccc12)c1ccco1,30,-8,0,0
Cc1ccc(C(=O)Nc2nnc(NC(=S)Nc3ccccc3)s2)cc1,70*,2,3,0
COc1cccc(OC)c1C(=O)Nc1nnc(-c2cccs2)s1,20,18,0,0
Cc1cc(C)n2ncc(/C(N)=N/OC(=O)c3ccccc3F)c2n1,21,-39,0,/
CCOC(=O)c1cc(CC)sc1NC(=O)c1ccc2c(c1)OCCO2,-2,16,0,0
O=C(c1cc2nc(-c3ccco3)cc(C(F)(F)F)n2n1)N1CCCc2ccccc21,71*,-7,0,0
CCOC(=O)C1C(=O)N(C(=O)c2ccc(OC)cc2)CC1c1ccccc1 (stereo unspecified),34,1,0,0
Cc1ccc(C2=NC(=O)/C(=C/c3cc(O)c(O)c(Br)c3)S2)cc1,72*,19,-1,0
COn1c(SC2CCCCC2)nc2ccccc2c1=O,83*,9,-1,0
COC(=O)c1ccc(Oc2nc3c(c(=O)n(C)c(=O)n3C)n2CCC(C)C)cc1,75*,11,1,0
CCCN(CCC)C(=O)CC(c1ccccc1)c1cc(Br)ccc1O (stereo unspecified),92*,-3,-2,0
O=C(Nc1cnc2ccccc2c1)c1cccnc1,-11,-11,1,0
CCN(CC)C(=O)C1CCCN(Cc2ccc(F)c(F)c2)C1 (stereo unspecified),86*,-20,1,0
Cc1cc(C(=O)NCC(=O)OC(C(=O)Nc2cc(C(F)(F)F)ccc2Cl)c2ccccc2)ccc1[N+](=O)[O-] (stereo unspecified),82*,-5,-5,0
O=c1cc2c(nn1Cc1ccc(Cl)cc1Cl)-c1ccccc1CC2,50,9,-4,0
Cc1ccc(NC(=O)C(=O)NNC(=O)c2ccccc2C)cc1Cl,71*,14,3,0
CCCCOCCCNc1ncnc2c1[nH]c1ccccc12,85*,-14,3,0
O=C(CSc1nc2nc3c(cc2c(=O)n1-c1ccccc1)CCCC3)Nc1cccc2ccccc12,29,-28,3,0
CCn1c(=O)c2cc(C(=O)N(C)c3ccc(OC)cc3OC)sc2c2ccccc21,21,-3,-1,/
SMILES,CHOP inhibitor,S1P4 antag,S1P4 ag,Hsp70 act
CC1CC(=O)c2c(cc3c(-c4c(O)cc(O)c5c(O)c6c(cc45)OC(C)CC6=O)c(O)cc(O)c3c2O)O1 (stereo unspecified),82*,8,1,0
O=C(CSCc1ccccc1)N1CCN(c2cccc(C(F)(F)F)c2)CC1,85*,11,0,0
CN(C)S(=O)(=O)c1ccc(NS(=O)(=O)/C=C/c2ccccc2)cc1,9,3,1,0
COc1cc([N+](=O)[O-])cc(/C=N/N(CCC#N)C(C)=O)c1O,15,-16,3,0
COc1ccc(CCNC(=O)c2nnn(-c3cc(C)cc(C)c3)c2N)cc1OC,29,4,-1,0
NS(=O)(=O)c1ccc(N2N=C(c3ccccc3)CC2c2cccc(F)c2)cc1 (stereo unspecified),83*,-14,11,-1
COC(=O)C1=C(C)NC(C)=C(C(=O)OC)C1c1ccc2ccccc2n1,-5,5,-4,0
O=C(Nc1ccc(Cl)cc1)Nc1cc(S(=O)(=O)N2CCOCC2)ccc1N1CCCC1,15,-20,1,0
COc1ccc2ccccc2c1C(O)c1nccn1C (stereo unspecified),84*,-7,-1,0
Cc1sc(NC(=O)CN2CCOCC2)nc1-c1ccc2c(c1)CCN2S(=O)(=O)c1ccccc1,72*,-10,0,0
CC(C)Oc1ccc(C(=O)Nc2ccc(N3CCCCC3)cc2)cc1,71*,-21,1,0
CCCC(=O)Nc1ccc(C(=O)Nc2cc(C(F)(F)F)ccc2Cl)cc1,73*,-28,3,0
CCC1(C)Cc2ccccc2-c2nc3n(c(=O)c21)CCCCC3 (stereo unspecified),81*,-12,0,0
O=C(N/N=C/c1cccc(Oc2ccccc2)c1)c1cccc(Br)c1,29,7,-4,0
Cc1cccc(N=C2NC(=O)S/C2=C\c2ccco2)c1,72*,1,0,0
CCOC(=O)c1cc(-c2ccccc2)n(CC(=O)Nc2ccc(OC)c(OC)c2)c1C,100*,-18,0,0
Cc1cc(C)c(C(=O)Cn2nc(C(=O)O)c3ccccc3c2=O)cc1C,-11,8,0,/
CC(C)[C@@H]1CC[C@@H](C)c2c(-c3ccccc3)n[nH]c21,92*,15,5,0
S=c1[nH]nc(C2CCCCC2)n1/N=C/c1ccncc1,55,2,-1,0
CCOC(=O)c1cnc(SCC(=O)Nc2sc(C)c(C)c2C#N)nc1N,71*,-16,1,0
CCN(CCCNC(=O)CCc1nc(-c2ccc(C)cc2)no1)c1cccc(C)c1,71*,1,0,0
Cc1ccc2[nH]c(=O)c(CNC(C)(C)C)cc2c1,22,13,0,0
COc1ccc(-c2nc(CSCC(=O)NCc3ccc4c(c3)OCO4)c(C)o2)cc1OC,36,2,-1,0
Oc1ccc(Cl)cc1CNc1ccc(Br)cn1,/,-2,0,0
O=C(O)CCS(=O)(=O)c1nc(-c2cccs2)cc(C(F)(F)F)n1,-42,-14,3,0
CCC(=O)N(CC(=O)Nc1sc(C)c(C)c1C(N)=O)Cc1ccc(F)cc1,-8,-9,0,/
CCC(C)c1ccc(NC(=S)NCCn2cc(Br)cn2)cc1 (stereo unspecified),72*,-2,2,0
CS(=O)(=O)N(CC(O)CON=C1c2ccccc2-c2ccccc21)c1ccc(F)cc1 (stereo unspecified),73*,-3,0,0
O=C(c1cccs1)N1CCN(Cc2ccncc2)CC1,-8,-37,2,0
CC(C)(S)[C@@H](N)C(=O)O,7,0,-1,0
